Results reported in PubChem BioAssay (Tox21).
Results filed as inconclusive are left out. Entries that show only a call come without a potency. A number with no mark means an inactive call. Active and inactive are the calls of the source. Unless noted, the call rests on the fitted dose curve; in most records, active means well fitted curve in the direction sought with a large enough effect in the repeat runs; inconclusive means weak or mixed curves; inactive means no such curve, though single readings can be large; an effect the other way counts as inactive or inconclusive.

What was measured:
[1] = qHTS assay to identify small molecule antagonists of the thyroid receptor (TR) signaling pathway (AID 743065); further: series mostly up to about 70 µM; nearly all actives have a fitted effect of over 55% in size
Method in brief: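 GH3.TRE-Luc rat pituitary cells carrying two TR response elements driving luciferase were plated for 4 h, given compound plus 1 nM T3 (final), and incubated 23.5 h at 37 C. ONE-Glo luminescence measured reporter inhibition; CellTiter-Fluor fluorescence tracked cytotoxicity.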

[2] = system: thyroid hormone receptor (rat, GH3 cells); assay: qHTS assay to identify small molecule agonists of the thyroid receptor (TR) signaling pathway (AID 743066; calls by dose curve)
[3] = target: Estrogen receptor (Homo sapiens) (UniProt P03372); assay: qHTS assay to identify small molecule antagonists of the estrogen receptor alpha (ER-alpha) signaling pathway (AID 743069; active means well fitted curve in the direction sought with a large enough effect in the signal ratio in the repeat runs, not every such curve was filed as active; the % refers to the signal ratio)
Method in brief: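 Screening used a UAS-driven beta-lactamase reporter integrated into HEK293 cells expressing ER-alpha, stimulated with 17beta-estradiol alongside test compounds over 18 hr at 37C; signal came from LiveBLAzer B/G FRET fluorescence.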

[4] = qHTS assay to identify small molecule antagonists of the estrogen receptor alpha (ER-alpha) signaling pathway - cell viability counter screen (AID 743074; calls by dose curve; further: nearly all actives have a fitted effect of over 45% in size)
[5] = target: Estrogen receptor (Homo sapiens) (UniProt P03372); assay: qHTS assay to identify small molecule agonists of the estrogen receptor alpha (ER-alpha) signaling pathway (AID 743075; calls by dose curve)
[6] = target: Estrogen receptor (Homo sapiens) (UniProt P03372); assay: qHTS assay to identify small molecule agonists of the estrogen receptor alpha (ER-alpha) signaling pathway using the BG1 cell line (AID 743079); further: nearly all actives have a fitted effect of over 20% in size; further: potency means the concentration at half of the fitted maximal effect
[7] = qHTS assay to identify small molecule antagonists of the estrogen receptor alpha (ER-alpha) signaling pathway using the BG1 cell line (AID 743080; calls by dose curve;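 further: BG1 cells stimulated with 17beta-estradiol alongside compound; series mostly up to about 70 µM; nearly all actives have a fitted effect of over 25% in size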)
Method in brief: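 Luciferase inhibition measured with ONE-Glo after 30 min at RT in BG1Luc4E2 cells given test compounds and 17beta-estradiol for 21.5 h at 37 C; CellTiter-Fluor viability read in the same wells beforehand.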

[8] = qHTS assay to identify small molecule antagonists of the estrogen receptor alpha (ER-alpha) signaling pathway using the BG1 cell line - cell viability counter screen (AID 743081);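 further: compound given together with 17beta-estradiol as the ER stimulus; series mostly up to about 70 µM; nearly all actives have a fitted effect of over 45% in size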
Aromatase (Homo sapiens) = Aromatase (Homo sapiens) (UniProt P11511); assay: qHTS assay to identify aromatase inhibitors (AID 743083); further: series mostly up to about 70 µM; nearly all actives have a fitted effect of over 55% in size
[9] = qHTS assay to identify aromatase inhibitors - cell viability counter screen (AID 743084);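 further: cells stimulated with testosterone during compound exposure; nearly all actives have a fitted effect of over 55% in size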
[10] = target: Aryl hydrocarbon receptor (Homo sapiens) (UniProt P35869); assay: qHTS assay to identify small molecule that activate the aryl hydrocarbon receptor (AhR) signaling pathway (AID 743085);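 further: HG2L7.5c1 human HepG2 liver cells with stably integrated DRE-driven firefly reporter; series mostly up to about 70 µM; nearly all actives have a fitted effect of over 15% in size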
Method in brief: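 Steps: seed HepG2-AhR-luc cells; allow 5 h at 37C; pin-transfer test compound or vehicle; incubate 24 h at 37C; add viability dye (30 min, 37C) and read fluorescence; add luciferase substrate (30 min, RT) and read luminescence.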

[11] = qHTS assay to identify small molecule that activate the aryl hydrocarbon receptor (AhR) signaling pathway - cell viability counter screen (AID 743086);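 further: HepG2 liver cells carrying the AhR DRE luciferase reporter; series mostly up to about 70 µM; nearly all actives have a fitted effect of over 45% in size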
Method in brief: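 HepG2-AhR-luc (HG2L7.5c1) cells, 4000/well, were preincubated 5 h at 37C, exposed to compound in qHTS format for 24 hr at 37C, then given CellTiter-Fluor for 30 min; viability was read as fluorescence in the reporter wells.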

[12] = target: Peroxisome proliferator-activated receptor gamma (Homo sapiens) (UniProt P37231); assay: qHTS assay to identify small molecule agonists of the peroxisome proliferator-activated receptor gamma (PPARg) signaling pathway (AID 743094; active means well fitted activation curve with a large enough effect in the signal ratio in the repeat runs, not every such curve was filed as active; the % refers to the signal ratio)
Method in brief: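 Cell-based bla reporter, HEK293H background, PPARg-driven UAS. Pre-incubation 5 h, 37C, 5% CO2. Compound 17 h, 37C. Substrate 1 h RT; fluorescence.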

[13] = target: Peroxisome proliferator-activated receptor gamma (Homo sapiens) (UniProt P37231); assay: qHTS assay to identify small molecule antagonists of the peroxisome proliferator-activated receptor gamma (PPARg) signaling pathway (AID 743191; calls by dose curve; further: series mostly up to about 63 µM; nearly all actives have a fitted effect of over 30% in size)
Method in brief: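 GeneBLAzer PPARg UAS-bla HEK293H cells carrying a UAS-driven beta-lactamase reporter were plated at 3000 cells/well, preincubated 5 h at 37C, then given compound for 17 h at 37C; LiveBLAzer B/G FRET substrate was read after 1 h at room temperature.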

[14] = qHTS assay for small molecule agonists of the antioxidant response element (ARE) signaling pathway (AID 743202; active means well fitted activation curve with a large enough effect in the signal ratio in the repeat runs, not every such curve was filed as active; the % refers to the signal ratio)
Method in brief: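 Steps: seed ARE-bla HepG2 cells (2,000/well); incubate 5 h at 37 C; add compounds by pin tool; incubate 16 h at 37 C; add FRET substrate; read fluorescence after 2 h at RT.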

[15] = qHTS assay for small molecule agonists of the antioxidant response element (ARE) signaling pathway - cell viability counter screen (AID 743203; calls by dose curve; further: nearly all actives have a fitted effect of over 55% in size)
Method in brief: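 Measured in the same wells as the beta-lactamase ARE reporter, this read-out is CellTiter-Glo luminescence from HepG2 ARE-bla cells given compounds for 16 hrs.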

[16] = qHTS assay for small molecule activators of the heat shock response signaling pathway - cell viability counter screen (AID 743209); further: nearly all actives have a fitted effect of over 50% in size
Method in brief: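 Same-well multiplex: after 2.5 h room-temperature incubation with LiveBLAzer B/G substrate and fluorescence reading, CellTiter-Glo reagent was added to HSE-bla HeLa cells that had received compound for 5 h at 37 C; luminescence read after 30 min.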

[17] = qHTS assay for small molecule activators of the heat shock response signaling pathway (AID 743210; active means well fitted activation curve with a large enough effect in the signal ratio in the repeat runs, with a control signal flat, not every such curve was filed as active; the % refers to the signal ratio;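 further: HeLa cells with beta-lactamase reporter driven by heat shock elements; series mostly up to about 63 µM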)
Method in brief: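 Activation of heat shock element-controlled beta-lactamase expression is measured in HeLa cells by LiveBLAzer FRET fluorescence, with compound exposure lasting 5 h at 37 C and substrate loading 2.5 h at room temperature.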

[18] = qHTS assay to identify small molecule agonists of the peroxisome proliferator-activated receptor delta (PPARd) signaling pathway - cell viability counter screen (AID 743211); further: nearly all actives have a fitted effect of over 55% in size
Method in brief: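 Viability of GeneBLAzer PPARd UAS-bla HEK293H cells was assessed after 17 h compound incubation at 37C, using CellTiter-Glo reagent added after the reporter read and luminescence recorded 30 min later.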

[19] = qHTS assay to identify small molecule antagonists of the peroxisome proliferator-activated receptor gamma (PPARg) signaling pathway - cell viability counter screen (AID 743194); further: nearly all actives have a fitted effect of over 55% in size
Method in brief: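 PPARg-UAS-bla HEK293H cells were plated, rested 5 h at 37 C, then treated with compounds plus rosiglitazone (50 nM final) for 17 h at 37 C; viability was then read by CellTiter-Glo luminescence after 30 min at room temperature.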

Chain of Estrogen receptor (Homo sapiens) (P03372 whole entry, looked up): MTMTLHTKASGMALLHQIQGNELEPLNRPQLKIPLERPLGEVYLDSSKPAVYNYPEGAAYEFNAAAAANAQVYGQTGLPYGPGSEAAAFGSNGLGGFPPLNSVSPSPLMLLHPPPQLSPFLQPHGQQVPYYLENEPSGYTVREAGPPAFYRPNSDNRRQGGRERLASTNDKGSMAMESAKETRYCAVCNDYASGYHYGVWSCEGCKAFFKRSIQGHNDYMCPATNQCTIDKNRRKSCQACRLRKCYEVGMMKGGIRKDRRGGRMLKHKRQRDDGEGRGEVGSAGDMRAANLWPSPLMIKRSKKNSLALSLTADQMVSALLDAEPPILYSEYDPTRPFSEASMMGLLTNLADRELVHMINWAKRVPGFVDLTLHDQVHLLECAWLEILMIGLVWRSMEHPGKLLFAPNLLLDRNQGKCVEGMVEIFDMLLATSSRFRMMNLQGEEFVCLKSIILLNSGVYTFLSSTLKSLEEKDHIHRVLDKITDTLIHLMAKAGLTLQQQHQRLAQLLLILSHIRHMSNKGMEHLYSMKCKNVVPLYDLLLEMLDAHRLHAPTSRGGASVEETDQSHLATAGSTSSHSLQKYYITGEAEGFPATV
Chain of Peroxisome proliferator-activated receptor gamma (Homo sapiens) (P37231 whole entry, looked up): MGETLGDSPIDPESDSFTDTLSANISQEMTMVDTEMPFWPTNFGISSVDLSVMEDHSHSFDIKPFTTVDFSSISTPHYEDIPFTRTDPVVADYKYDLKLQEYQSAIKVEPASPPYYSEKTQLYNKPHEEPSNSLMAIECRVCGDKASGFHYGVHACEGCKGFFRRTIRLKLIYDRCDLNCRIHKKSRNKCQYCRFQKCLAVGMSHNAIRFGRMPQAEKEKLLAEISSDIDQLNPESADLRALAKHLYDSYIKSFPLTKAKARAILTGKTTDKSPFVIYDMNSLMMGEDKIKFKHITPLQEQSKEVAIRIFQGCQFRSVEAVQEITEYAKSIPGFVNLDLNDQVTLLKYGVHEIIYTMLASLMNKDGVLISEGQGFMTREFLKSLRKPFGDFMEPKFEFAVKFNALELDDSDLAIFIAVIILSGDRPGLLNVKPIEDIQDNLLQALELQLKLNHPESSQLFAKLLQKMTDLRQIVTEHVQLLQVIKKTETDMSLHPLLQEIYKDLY
Chain of Aromatase (Homo sapiens) (P11511 whole entry, looked up): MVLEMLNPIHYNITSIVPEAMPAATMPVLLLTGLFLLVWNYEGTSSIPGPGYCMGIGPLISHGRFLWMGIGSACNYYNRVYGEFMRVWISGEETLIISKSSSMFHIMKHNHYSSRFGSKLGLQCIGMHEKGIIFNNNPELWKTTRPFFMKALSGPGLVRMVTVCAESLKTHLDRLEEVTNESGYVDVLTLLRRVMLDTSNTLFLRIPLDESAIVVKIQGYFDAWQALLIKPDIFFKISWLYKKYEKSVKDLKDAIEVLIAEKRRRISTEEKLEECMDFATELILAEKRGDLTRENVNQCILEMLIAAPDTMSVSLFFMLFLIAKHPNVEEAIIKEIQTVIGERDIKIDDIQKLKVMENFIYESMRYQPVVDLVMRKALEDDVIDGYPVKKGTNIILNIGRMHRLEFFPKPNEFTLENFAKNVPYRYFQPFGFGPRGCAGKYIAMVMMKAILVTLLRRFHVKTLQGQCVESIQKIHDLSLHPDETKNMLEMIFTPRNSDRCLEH
Chain of Aryl hydrocarbon receptor (Homo sapiens) (P35869 whole entry, looked up): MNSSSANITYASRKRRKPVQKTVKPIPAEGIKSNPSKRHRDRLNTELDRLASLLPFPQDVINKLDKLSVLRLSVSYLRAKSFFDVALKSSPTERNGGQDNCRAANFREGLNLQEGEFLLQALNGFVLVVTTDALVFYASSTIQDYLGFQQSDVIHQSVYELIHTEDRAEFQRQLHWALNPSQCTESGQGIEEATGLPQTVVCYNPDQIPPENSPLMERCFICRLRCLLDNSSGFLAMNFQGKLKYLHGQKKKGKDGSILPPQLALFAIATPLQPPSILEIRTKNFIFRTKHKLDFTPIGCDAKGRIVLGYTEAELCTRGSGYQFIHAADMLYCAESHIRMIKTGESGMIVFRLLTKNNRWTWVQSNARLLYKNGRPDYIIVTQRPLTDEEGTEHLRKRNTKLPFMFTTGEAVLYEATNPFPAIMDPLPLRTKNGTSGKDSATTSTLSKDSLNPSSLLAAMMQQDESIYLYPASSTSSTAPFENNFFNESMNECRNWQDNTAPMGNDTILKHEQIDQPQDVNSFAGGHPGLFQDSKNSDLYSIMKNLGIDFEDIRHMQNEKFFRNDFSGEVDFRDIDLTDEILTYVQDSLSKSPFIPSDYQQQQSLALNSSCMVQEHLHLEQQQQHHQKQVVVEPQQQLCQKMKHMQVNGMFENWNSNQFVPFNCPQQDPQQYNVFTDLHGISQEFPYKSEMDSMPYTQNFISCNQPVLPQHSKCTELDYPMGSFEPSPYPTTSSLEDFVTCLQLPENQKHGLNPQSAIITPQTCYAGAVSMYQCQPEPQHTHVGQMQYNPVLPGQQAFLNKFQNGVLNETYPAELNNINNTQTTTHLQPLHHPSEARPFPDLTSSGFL

Row | Structure (SMILES) | Potency [1] | outcome [2] | Potency [3] | Potency [4] | Potency [5] | Potency [6] | Potency [7] | outcome [8] | outcome (Aromatase (Homo sapiens)) | Potency [9] | Potency [10] | Potency [11] | Potency [12] | Potency [13] | Potency [14] | outcome [15] | outcome [16] | outcome [17] | outcome [18] | outcome [19]
1 | CCOC(=O)COC(=O)c1ccccc1C(=O)OCC | inactive | inactive | inactive | inactive | inactive | inactive | inactive | inactive | inactive | inactive | inactive | inactive | inactive | inactive | inactive | inactive | inactive | inactive | inactive | 
2 | CCCCN1C=CN(C)C1 | inactive | inactive | inactive | inactive | inactive | inactive | inactive | inactive | inactive | inactive | inactive | inactive | inactive | inactive | inactive | inactive | inactive | inactive | inactive | inactive
3 | CC1OC1C1CCC2(C)OC2C1 (stereo unspecified) | inactive | inactive | inactive | inactive | inactive | inactive | inactive | inactive | inactive | inactive | inactive | inactive | inactive | inactive | inactive | inactive | inactive | inactive | inactive | 
4 | Cc1ccc(-c2ncc(Cl)cc2-c2ccc(S(C)(=O)=O)cc2)cn1 | inactive | inactive | inactive | inactive | inactive | inactive | inactive | inactive | inactive | inactive | inactive | inactive | inactive | inactive |  | inactive | inactive | inactive | inactive | inactive
5 | CCC1C(=O)OCC1Cc1cncn1C (stereo unspecified) | inactive | inactive | inactive | inactive | inactive | inactive | inactive | inactive | inactive | inactive | inactive | inactive | inactive | inactive | inactive | inactive | inactive | inactive | inactive | inactive
6 | CCCC[N+](C)(CCCC)CCCC | inactive | inactive | inactive | inactive | inactive | inactive | inactive | inactive | inactive | inactive |  | inactive | inactive | inactive | inactive |  |  |  | inactive | inactive
7 | CC1(C)OC[C@@H](COC(=O)CCc2ccc(OC[C@@H](O)CNCCNC(=O)N3CCOCC3)cc2)O1 | inactive | inactive | inactive | inactive | inactive | inactive | inactive | inactive | inactive | inactive | inactive | inactive | inactive | inactive |  | inactive |  |  | inactive | inactive
8 | CN(C)C(=O)Oc1cccc([N+](C)(C)C)c1 | inactive | inactive | inactive | inactive | inactive | inactive | inactive | inactive | inactive | inactive | inactive | inactive | inactive |  |  |  | inactive | inactive | inactive | inactive
9 | CC(C)(N)C#N | inactive | inactive | inactive | inactive | inactive | inactive | inactive | inactive | inactive | inactive | inactive | inactive | inactive | inactive | inactive |  | inactive | inactive | inactive | inactive
10 | CCOC(=O)CCC(=O)OCC | inactive | inactive | inactive | inactive | inactive | inactive | inactive | inactive | inactive | inactive | inactive | inactive | inactive | inactive | inactive | inactive |  |  | inactive | inactive
11 | Cc1ccc(C(=O)c2ccccc2)cc1 | inactive | inactive | inactive | inactive | inactive | 21.7 µM (active) | inactive | inactive | inactive | inactive |  | inactive | inactive |  | inactive | inactive | inactive | inactive | inactive | inactive
12 | O=S(=O)(O)c1cccc(S(=O)(=O)O)c1 | inactive | inactive | inactive | inactive | inactive | inactive | inactive | inactive | inactive | inactive | inactive | inactive | inactive | inactive |  | inactive |  |  | inactive | inactive
13 | O=S(=O)(O)c1cc(O)c(O)c(S(=O)(=O)O)c1 | inactive | inactive | inactive | inactive | inactive | inactive |  | inactive | inactive | inactive | inactive | inactive | inactive | inactive |  | inactive | inactive | inactive | inactive | inactive
14 | CC(=O)c1ccccc1[N+](=O)[O-] | inactive | inactive | inactive | inactive | inactive | inactive | inactive | inactive | inactive | inactive | inactive | inactive | inactive | inactive |  | inactive | inactive | inactive | inactive | inactive
